Data published in PubChem BioAssay AID1159580 (chemical genetic matrix, 2015).
The campaign covered roughly 5,500 compounds. About 2,000 (36%) were called active. Another 18% or so got no clear call; they are omitted. Cut-off read from the data, not from the text of the source: active = normalized growth mostly below about 0.91 (no sharp cut-off); inconclusive = no clear call, values can overlap the other calls; inactive = mostly above about 0.92. Some of the results follow. Where a SMILES comes first, the peptide text is derived from it. The star is where a group is joined. Cbz = O=C(OCc1ccccc1)*

Test: chemical genetic growth profiling, strain panel (AID 1159580);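 note: tested at 20 µM; growth read once vehicle control cultures reached saturation at 30 °C; 1 = growth at the plate median or of vehicle wells; lower values mean less growth of the strain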
Conditions: S. cerevisiae deletion strains, growth OD
[1] = locus YHR030C, strain SLT2, active compounds read low
[2] = locus YHR079C, strain IRE1, active compounds read low
[3] = locus YJL095W, strain BCK1, active compounds read low
[4] = locus YJR066W, strain TOR1, active compounds read low
[5] = locus YLR113W, strain HOG1, active compounds read low
[6] = locus YNL183C, strain NPR1, active compounds read low
[7] = locus YOR231W, strain MKK1, active compounds read low
[8] = locus YPL256C, strain CLN2, active compounds read low
[9] = locus YAL040C, strain CLN3, active compounds read low
[10] = locus YCL061C, strain MRC1 (second series), active compounds read low
[11] = locus YDR363W, strain ESC2, active compounds read low
[12] = locus YER002W, strain NOP16, active compounds read low
[13] = locus YMR263W, strain SAP30, active compounds read low
[14] = locus YMR307W, strain GAS1, active compounds read low
[15] = locus YNL175C, strain NOP13, active compounds read low
[16] = locus YNL197C, strain WHI3, active compounds read low
[17] = locus YNL224C, strain SQS1, active compounds read low
[18] = locus YNL322C, strain KRE1, active compounds read low
[19] = locus YOR083W, strain WHI5 (second series), active compounds read low

Measured: normalized growth

COC(=O)[C@H](Cc1ccccc1)NC(=O)[C@@H](N)CC(=O)O (H-Asp-Phe-OMe)
inactive: locus YAL021C, strain ccr4, active compounds read low 1.01 | locus YAL026C, strain drs2, active compounds read low 1.01 | locus YAL030W, strain snc1, active compounds read low 1 | locus YBL061C, strain skt5, active compounds read low 1.02 | locus YBR009C, strain hhf1, active compounds read low 1.02 | locus YBR023C, strain chs3, active compounds read low 1.02 | locus YBR171W, strain sec66, active compounds read low 1.02 | locus YBR231C, strain swc5, active compounds read low 1.03 | locus YBR279W, strain paf1, active compounds read low 1.02 | locus YCL011C, strain gbp2, active compounds read low 1.02 | locus YCL016C, strain dcc1, active compounds read low 1.01 | locus YCL061C, strain MRC1, active compounds read low 1.01 | locus YCL069W, strain vba3, active compounds read low 1.02 | locus YCR088W, strain abp1, active compounds read low 1.01 | locus YDL005C, strain med2, active compounds read low 1 | locus YDL040C, strain nat1, active compounds read low 1.01 | locus YDR001C, strain nth1, active compounds read low 1.02 | locus YDR069C, strain doa4, active compounds read low 1.02 | locus YDR137W, strain rgp1, active compounds read low 1.01 | locus YDR159W, strain sac3, active compounds read low 1.02 | locus YDR195W, strain ref2 1.01 | locus YDR297W, strain sur2, active compounds read low 1.02 | locus YDR334W, strain swr1, active compounds read low 1.01 | locus YDR335W, strain msn5, active compounds read low 1.02 | locus YDR392W, strain spt3, active compounds read low 0.958 | locus YEL003W, strain gim4, active compounds read low 1.02 | locus YEL037C, strain rad23, active compounds read low 1.02 | locus YEL061C, strain CIN8 (second series), active compounds read low 1.01 | locus YER015W, strain faa2, active compounds read low 1.01 | locus YER016W, strain bim1, active compounds read low 1.01 | locus YER111C, strain swi4, active compounds read low 1.02 | locus YER155C, strain BEM2 (second series), active compounds read low 1.03 | locus YFR010W, strain ubp6, active compounds read low 1.02 | locus YGL167C, strain pmr1, active compounds read low 1.02 | locus YGL173C, strain kem1, active compounds read low 1.01 | locus YGL227W, strain vid30, active compounds read low 1.02 | locus YGL240W, strain doc1, active compounds read low 1.04 | locus YGL253W, strain hxk2, active compounds read low 1 | locus YHR013C, strain ard1, active compounds read low 1.01 | locus YHR027C, strain rpn1, active compounds read low 1.02 | [1] 1.02 | [2] 1.02 | locus YHR142W, strain chs7, active compounds read low 1.01 | locus YJL092W, strain hpr5, active compounds read low 1.02 | locus YJL095W, strain BCK1 (second series), active compounds read low 1.02 | [3] 0.978 | locus YJL115W, strain asf1, active compounds read low 1.02 | locus YJL129C, strain trk1, active compounds read low 1.01 | locus YJL154C, strain vps35, active compounds read low 1.02 | locus YJL164C, strain tpk1, active compounds read low 0.999 | locus YJL166W, strain qcr8, active compounds read low 1.03 | [4] 0.961 | locus YKL160W, strain elf1, active compounds read low 1.02 | locus YKR026C, strain gcn3, active compounds read low 1.02 | locus YKR091W, strain srl3, active compounds read low 1.02 | locus YLL001W, strain dnm1, active compounds read low 1.01 | locus YLL026W, active compounds read low 1.02 | locus YLL041C, strain sdh2, active compounds read low 1.02 | locus YLR027C, strain aat2, active compounds read low 1.02 | [5] 0.969 | locus YLR221C, strain rsa3, active compounds read low 0.998 | locus YLR258W, strain gsy2, active compounds read low 1.02 | locus YLR262C, strain YPT6 (second series), active compounds read low 1.02 | locus YLR320W, strain mms22, active compounds read low 1.01 | locus YLR342W, strain FKS1, active compounds read low 1.03 | locus YLR357W, strain rsc2, active compounds read low 1.03 | locus YLR370C, strain arc18, active compounds read low 1.01 | locus YLR384C, strain iki3, active compounds read low 1.02 | locus YML120C, strain ndi1, active compounds read low 1.01 | locus YMR058W, strain fet3, active compounds read low 1.02 | locus YMR125W, strain sto1, active compounds read low 1.01 | locus YMR129W, active compounds read low 1.02 | locus YMR205C, strain PFK2, active compounds read low 1.02 | locus YMR231W, strain pep5, active compounds read low 1.03 | locus YNL071W, strain lat1, active compounds read low 1.02 | [6] 0.96 | locus YNL209W, strain ssb2, active compounds read low 1.01 | locus YNL248C, strain rpa49, active compounds read low 1 | locus YNL322C, strain KRE1 (second series), active compounds read low 1.02 | locus YNR049C, strain mso1, active compounds read low 1.02 | locus YOR001W, strain rrp6, active compounds read low 1.01 | locus YOR070C, strain gyp1, active compounds read low 1.01 | locus YOR080W, strain dia2, active compounds read low 1.02 | locus YOR083W, strain WHI5, active compounds read low 1.02 | locus YOR106W, strain vam3, active compounds read low 1.03 | [7] 1.02 | locus YOR265W, strain rbl2, active compounds read low 1.01 | locus YOR270C, strain vph1, active compounds read low 1.05 | locus YOR290C, strain snf2, active compounds read low 0.995 | locus YPL051W, strain arl3, active compounds read low 1.03 | locus YPL078C, strain atp4, active compounds read low 1.02 | locus YPL106C, strain sse1, active compounds read low 1.03 | locus YPL240C, strain hsp82, active compounds read low 1.01 | [8] 1.02

CC(=O)NC(Cc1ccccc1)C(=O)O (stereo not drawn)
inactive: [1] 0.979 | [2] 0.984 | [3] 0.985 | [4] 0.91 | [5] 1.02 | [6] 0.89 | [7] 0.997 | [8] 0.984

Cc1ccc(S(=O)(=O)N[C@@H](CCCCN)C(=O)CCl)cc1
inactive: locus YAL013W, strain DEP1, active compounds read low 1.02 | [9] 1.04 | [10] 1.01 | [11] 1.05 | [12] 1.02 | locus YGR229C, strain SMI1, active compounds read low 0.962 | locus YJR075W, strain HOC1, active compounds read low 0.995 | [13] 1.01 | [14] 1.01 | [15] 1.01 | [16] 1.02 | [17] 1.01 | [18] 1.02 | [19] 1.01 | locus YPL055C, strain LGE1, active compounds read low 1.03

CC(C)[C@H](NC(=O)OCc1ccccc1)C(=O)N[C@H](C=O)Cc1ccccc1 (Cbz-Val-Phe-aldehyde)
inactive: [9] 0.961 | [10] 1 | [11] 1.04 | [12] 0.993 | [13] 0.976 | [14] 1.02 | [15] 0.969 | [16] 0.969 | [17] 0.996 | [18] 1 | [19] 0.997
